The values that follow come from PMC4336329 (PLoS ONE, 2015).

About 14,000 (4.5%) of roughly 310,000 compounds showed an effect of 50% or more. The effect is printed as a negative number. This is one part of a sample in which strong results are shown more often than they occur.
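Further: peak tail current of the secondary pulse compared with the same well before compound.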

human ether-à-go-go-related gene (hERG) potassium channel, sequence (Q12809 whole entry, looked up): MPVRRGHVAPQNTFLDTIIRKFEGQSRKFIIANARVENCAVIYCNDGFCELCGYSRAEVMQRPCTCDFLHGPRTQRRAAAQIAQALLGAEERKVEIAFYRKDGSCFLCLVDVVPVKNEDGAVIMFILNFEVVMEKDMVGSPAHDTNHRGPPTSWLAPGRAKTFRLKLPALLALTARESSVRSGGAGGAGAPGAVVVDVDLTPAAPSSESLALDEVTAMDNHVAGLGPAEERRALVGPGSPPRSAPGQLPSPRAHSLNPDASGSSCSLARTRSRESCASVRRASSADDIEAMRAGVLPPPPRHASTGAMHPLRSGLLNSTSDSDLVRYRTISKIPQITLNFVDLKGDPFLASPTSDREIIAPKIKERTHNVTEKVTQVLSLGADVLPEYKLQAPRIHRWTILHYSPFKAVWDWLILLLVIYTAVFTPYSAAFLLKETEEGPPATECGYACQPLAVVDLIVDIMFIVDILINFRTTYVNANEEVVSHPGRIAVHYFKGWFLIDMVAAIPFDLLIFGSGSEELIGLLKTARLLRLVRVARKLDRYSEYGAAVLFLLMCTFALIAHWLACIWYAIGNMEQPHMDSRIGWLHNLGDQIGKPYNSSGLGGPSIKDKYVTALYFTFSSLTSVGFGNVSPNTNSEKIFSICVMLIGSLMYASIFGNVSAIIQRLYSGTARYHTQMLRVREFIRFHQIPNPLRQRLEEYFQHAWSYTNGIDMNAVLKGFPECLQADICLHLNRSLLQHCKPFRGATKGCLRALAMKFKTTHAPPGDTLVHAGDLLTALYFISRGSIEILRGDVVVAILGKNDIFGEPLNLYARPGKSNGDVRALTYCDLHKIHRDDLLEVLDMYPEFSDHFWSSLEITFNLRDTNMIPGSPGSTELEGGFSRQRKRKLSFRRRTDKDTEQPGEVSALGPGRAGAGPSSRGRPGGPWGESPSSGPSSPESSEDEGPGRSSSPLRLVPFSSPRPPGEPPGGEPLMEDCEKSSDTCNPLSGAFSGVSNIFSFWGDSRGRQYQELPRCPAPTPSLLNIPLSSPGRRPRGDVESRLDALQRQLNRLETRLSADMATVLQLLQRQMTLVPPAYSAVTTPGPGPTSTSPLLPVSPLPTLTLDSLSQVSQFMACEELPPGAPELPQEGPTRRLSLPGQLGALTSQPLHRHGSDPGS

This assay concerns the target human ether-à-go-go-related gene (hERG) potassium channel (human, UniProt Q12809). Nature of the assay: primary screen, population patch clamp on CHO cells stably expressing hERG; higher = less effect of the substance.
Take `Cc1ccc(NC(=O)c2ccc(-n3cncn3)c([N+](=O)[O-])c2)cc1`: the “hERG current change (%, negative = inhibition) at 10uM” value is -17.9%.
Regarding `CC(C)N(Cc1ccccc1)C(=O)CN1C(=O)COc2ccc(S(=O)(=O)NC3CCCC3)cc21`, the “hERG current change (%, negative = inhibition) at 10uM” value was found to be -36.1%.
Take `COc1ccc(C(=O)Nc2ccc(CN3CCCCC3)cc2)cc1`: the “hERG current change (%, negative = inhibition) at 10uM” value was -40.3%.
For the compound `C/C(=N\NC(=O)COc1ccccc1-c1ccccc1)c1ccccn1`, the “hERG current change (%, negative = inhibition) at 10uM” value was -6.93%.
Turning to `COc1ccc(N2CCN(C(=O)CN=C3NS(=O)(=O)C(c4ccc(C)cc4)=C3C)CC2)cc1`, the “hERG current change (%, negative = inhibition) at 10uM” value is recorded as -5.05%.
In the case of `O=C(NC(=O)c1ccccc1)OCC1CCCN2CCCCC12` (stereo not drawn) it was -56.7%; in that of `FC(F)(F)c1cccc(CNC2c3ccccc3-c3ccccc32)c1.O=C(O)C(=O)O`, 20.4%.
With `CN(Cc1ccccc1)Cc1nc2c(c(=O)n(C)c(=O)n2C)n1Cc1ccc(Cl)cc1` the figure was -30.1%; with `COc1cccc(OCC(O)CN2CCN(C(c3ccccc3)c3ccccc3)CC2)c1.Cl` (stereo not drawn), -43.6%; with `CC(=O)c1c(CC(=O)O)[nH]n(-c2nc3ccccc3s2)c1=O`, 3.17%.
For `CCn1c(=N)n(CC(O)c2ccco2)c2ccccc21.Cl` (stereo not drawn), the “hERG current change (%, negative = inhibition) at 10uM” value was -30.7%.
With `CN(CC(=O)Nc1ccc(F)c(F)c1F)C(=O)c1ccc(-n2cncn2)c([N+](=O)[O-])c1` the figure was -40.6%; with `Cc1ccc(C(=O)N/C(=C\c2ccc(-c3cccc([N+](=O)[O-])c3)o2)C(=O)NC(C)(C)C)cc1`, 1.94%.
With `COc1ccc(CCNC(=O)COC(=O)c2cnc(C)cn2)cc1` the figure was 11.3%; with `O=S(=O)(Nc1ccc(Cl)cc1)c1ccc2c(c1)CCO2`, -3.21%; with `O=C(NCc1ccccc1)c1cccn(Cc2ccccc2)c1=O`, -29.3%.
In the case of `Cc1ccc(-c2cc(C(=O)Nc3cc(C)on3)c3ccccc3n2)cc1` it was 4.13%.
In the case of `COc1ccc(NC(=O)CN(C)C(=O)c2ccc3[nH]c4c(c3c2)CC(C)CC4)cc1` (stereo not drawn), the “hERG current change (%, negative = inhibition) at 10uM” value stood at 7.28%.
With `Cc1cc[n+](CC[n+]2ccc(C)cc2)cc1.[Br-]` the figure was 16.7%; with `COc1ccc(N2CC(C(=O)N/N=C/c3cc([N+](=O)[O-])ccc3O)CC2=O)cc1` (stereo not drawn), -8.45%; with `Cc1ccc(C(=O)N/C(=C/c2ccccc2F)C(=O)NCCCn2ccnc2)cc1`, -40.5%.
With `CCc1nnc(NC(=O)CCC(=O)NC2CC2)s1` the figure was -50.5%; with `O=C(COC(=O)c1cc([N+](=O)[O-])ccc1N1CCOCC1)NCc1ccc(Cl)cc1Cl`, -63%; with `O=C(c1ccc(OC2CCN(Cc3ccccc3OC(F)F)CC2)cc1)N1CCCC1`, -3.42%.
With `CCCc1nc2oc3c(OCC)ncnc3c2c2c1COC(C)(C)C2` the figure was -13.2%.
Take `O=C(/C=C/c1ccc(F)cc1)N1CCCc2ccccc21`: the “hERG current change (%, negative = inhibition) at 10uM” value is reported as -62.7%.
In the case of `O=C1c2cccc(Cl)c2C(=O)c2c1cccc2N1CCCC1` it was -9.16%; in that of `COc1ccc(NC(=O)C(=O)NNC(=O)COc2ccc(Cl)cc2)c(OC)c1`, 10.5%.
Take `COc1cccc(C(=O)N2CCN=C2SCc2cccnc2)c1OC`: the “hERG current change (%, negative = inhibition) at 10uM” value is 4.44%.
In the case of `Cl.N=c1sccn1CC(=O)Nc1ccc(Cl)c(S(=O)(=O)N2CCOCC2)c1` it was -50.4%.
With `COc1ccc(CN2CCN(Cc3ccccc3F)CC2)cc1OC.O=C(O)C(=O)O`, the “hERG current change (%, negative = inhibition) at 10uM” value is reported as -22.6%.
In the case of `COc1ccc(/C=N/NC(=O)c2ccc3nc[nH]c3c2)c(OC)c1OC` it was 12.9%.
Turning to `O=C(NNC1=C(C(=O)C(F)(F)F)CCC1)c1ccccc1Cl`, the “hERG current change (%, negative = inhibition) at 10uM” value is listed as 13%.
With `Cc1cc(N2CCN(Cc3nc(-c4ccc(Cl)cc4)oc3C)CC2)cc(C)n1` the figure was -68.8%.
With `CCOC(=O)c1ccc(NC(=O)CN2CCN(Cc3ccccc3)CC2)cc1` the figure was -51%; with `CC1CN(C(=O)C(C)OC(=O)c2ccc3ncsc3c2)CC(C)O1` (stereo not drawn), 20.1%; with `Cc1ccc(NS(=O)(=O)c2ccc(-c3csc(C)n3)s2)c(C)c1`, 16%.
In the case of `O=C(O)c1ccc(N=Cc2c(O)[nH]c(=O)[nH]c2=O)cc1` it was 8.59%.
For `O=C(C1CCCN1S(=O)(=O)c1cccc2nsnc12)N1CCCCCC1` (stereo not drawn), the “hERG current change (%, negative = inhibition) at 10uM” value is 7.97%.
For the compound `COc1cc(C2CC(=O)Oc3c2c(=O)n(C)c2ccccc32)ccc1O` (stereo not drawn), the “hERG current change (%, negative = inhibition) at 10uM” value is given as 14.7%.
For `OCC[C@@H]1C[C@H](O)[C@@H](O)[C@]2(CCCCO2)O1`, the “hERG current change (%, negative = inhibition) at 10uM” value was found to be 21.2%.
In the case of `O=C(COc1ccc(S(=O)(=O)N2CCOCC2)cc1)Nc1cccc([N+](=O)[O-])c1` it was -39%.
With `Nc1nc(CSCc2ccccc2)nc(N2CCOCC2)n1` the figure was -10.2%; with `COc1ccc(C(=O)COC(=O)Cc2c[nH]c3ccccc23)c(OC)c1`, 4.87%; with `Cc1ccc2sc(N3CCN(CCNC(=O)c4ccco4)CC3)nc2c1C.Cl`, -58.2%.
